{"source": "the supplement of paper PMC10338343", "note": "± gives the standard deviation."}
{"tested_on": "MILI (PIWIL2) piRISC loaded with piRNA #1 (26 nt)", "assay": "pre-steady-state target cleavage rate (min^-1); guide: piRNA #1 5'p-UGAGGUAGUAGGUUGUAUAGUAUCCA; higher = faster piRNA-guided slicing of the target", "conditions": "auxiliary factor: 500 nM mouse GTSF1", "outline": "(§1)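 In this Cleave-'n-Seq assay, uncleaved targets were sequenced and normalised to depth and to weakly complementary targets. They came from a transcribed, DNA-blocked target RNA library […] mixed with 1 nM active affinity-purified piRISC carrying one synthetic guide, with or without 500 nM GTSF1 partner protein, in HEPES–potassium acetate buffer at 33 °C for 0–8 or 0–960 min. After three trials were pooled and k3 was capped at 0.0001 min^-1, the pre-steady-state cleavage rate was obtained from a burst-and-steady-state fit.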"}
{"sequence": "GGAGUGCAAACUAUACAACCUACUACCUCA", "pre-steady-state target cleavage rate": "0.126 ± 0.012"}
{"sequence": "GGAGACCAUACUAUACAACCUAGCUACCUCA", "pre-steady-state target cleavage rate": "0.0804 ± 0.012"}
{"sequence": "GGAGAGGAUAGUAUACAACCUUCUACCUCA", "pre-steady-state target cleavage rate": "0.00649 ± 0.004"}
{"sequence": "GGAGAGGAUACUAUACCACCUACUACCUCA", "pre-steady-state target cleavage rate": "0.212 ± 0.019"}
{"sequence": "GGAGUGCGAUACUAUACAACCUACUACCUCA", "pre-steady-state target cleavage rate": "0.206 ± 0.013"}
{"sequence": "GGAGACGAUACUAUACAAGCAACUACCUCA", "pre-steady-state target cleavage rate": "0.00923 ± 0.0026"}
{"sequence": "GGAGACGAUACUAUACAAGGUACUACCUCA", "pre-steady-state target cleavage rate": "0.0884 ± 0.013"}
{"sequence": "GGAGAGGAUACUAUACAACCUAGCUACCUCA", "pre-steady-state target cleavage rate": "0.0538 ± 0.0062"}
{"sequence": "GGAGUGGAUACUAUACAAGCUUCUACCUCA", "pre-steady-state target cleavage rate": "0.0391 ± 0.0037"}
{"sequence": "GGAGACCAUACUAUACAACCUACUACGUGA", "pre-steady-state target cleavage rate": "0.115 ± 0.024"}
{"sequence": "GGAGUGGAUACUAAACAACCUACAACCUCA", "pre-steady-state target cleavage rate": "0.0728 ± 0.009"}
{"sequence": "GGAGUGGAUACUAUACAACCUACUGCCUCA", "pre-steady-state target cleavage rate": "0.102 ± 0.0082"}
{"sequence": "GGAGACCAUUCUAUACAACCUACUACGUCA", "pre-steady-state target cleavage rate": "0.0404 ± 0.0088"}
{"sequence": "GGAGACGUUACUAUACUACCUACUACCUCA", "pre-steady-state target cleavage rate": "0.169 ± 0.011"}
{"sequence": "GGAGAGGAUACCAUACAACCUACUACCUCA", "pre-steady-state target cleavage rate": "0.167 ± 0.021"}
{"sequence": "GGAGAGGAUACUAUUCAACCUACAACCUCA", "pre-steady-state target cleavage rate": "0.0909 ± 0.01"}
{"sequence": "GGAGAGCUUACUAUACAACCUACUACCUCA", "pre-steady-state target cleavage rate": "0.132 ± 0.0097"}
{"sequence": "GGAGACGAUACUAUACAACCUUCUACCACA", "pre-steady-state target cleavage rate": "0.00864 ± 0.0028"}
{"sequence": "GGAGACCUAUGUAUACAACCUACUACCUCG [g2:g19:cont:t1G]", "pre-steady-state target cleavage rate": "0.0649 ± 0.0098"}
{"sequence": "GGAGACGAUACUAAUACAACCUACUACCUCA", "pre-steady-state target cleavage rate": "0.134 ± 0.01"}
{"sequence": "GGAGAGGUUACUAAACAACCUACUACCUCA", "pre-steady-state target cleavage rate": "0.142 ± 0.013"}
{"sequence": "GGAGAGGAUACUAUUCAACCUUCUACCUCA", "pre-steady-state target cleavage rate": "0.00949 ± 0.0023"}
{"sequence": "GGAGUGGAUUCUAUACAACCUACUACCUGA", "pre-steady-state target cleavage rate": "0.0905 ± 0.012"}
{"sequence": "GGAGAGGUUACUAUACAACCUACUACCACA", "pre-steady-state target cleavage rate": "0.0673 ± 0.0096"}
{"sequence": "GGAGACCUAUCUAUACAACCUACUACCUCU [g2:g20:cont:t1U]", "pre-steady-state target cleavage rate": "0.0927 ± 0.011"}
{"sequence": "GGAGACGUUACUAUACAACCUAGUACCUCA", "pre-steady-state target cleavage rate": "0.0428 ± 0.0087"}
{"sequence": "GGAGUGGAAACAAUACAACCUACUACCUCA", "pre-steady-state target cleavage rate": "0.184 ± 0.018"}
{"sequence": "GGAGAGGAUACUAUACAACCCUACUACCUCA", "pre-steady-state target cleavage rate": "0.0028 ± 0.0028"}
{"sequence": "GGAGACCUAACUAUACUACCUACUACCUCA", "pre-steady-state target cleavage rate": "0.125 ± 0.022"}
{"sequence": "GGAGUGGAUACUAUACUACCUACUACCUCA", "pre-steady-state target cleavage rate": "0.196 ± 0.0088"}
{"sequence": "GGAGACGAUACUAUAGAAGCUACUACCUCA", "pre-steady-state target cleavage rate": "0.16 ± 0.014"}
{"sequence": "GGAGUGGAUACUAAACAACCUACUACGUCA", "pre-steady-state target cleavage rate": "0.0421 ± 0.0062"}
{"sequence": "GGAGACCUAUCUAUGCAACCUACUACCUCA", "pre-steady-state target cleavage rate": "0.122 ± 0.014"}
{"sequence": "GGAGACGAUACUAUACAACCGACUACCUCA", "pre-steady-state target cleavage rate": "0.00402 ± 0.0035"}
{"sequence": "GGAGACCAUUCUAUACAACCUACUACCUGA", "pre-steady-state target cleavage rate": "0.0973 ± 0.016"}
{"sequence": "GGAGUGGAUACUAUACAACCAUACUACCUCA", "pre-steady-state target cleavage rate": "0.00751 ± 0.003"}
{"sequence": "GGAGUGGAUACUAUACAACGUUCUACCUCA", "pre-steady-state target cleavage rate": "0.00599 ± 0.0017"}
{"sequence": "GGAGACCUAUCCUAUACAACCUACUACCUCA", "pre-steady-state target cleavage rate": "0.106 ± 0.011"}
{"sequence": "GGAGAGGAUCACUAUACAACCUACUACCUCA", "pre-steady-state target cleavage rate": "0.086 ± 0.019"}
{"sequence": "GGAGAGGAUACUAUACAACCUACUACCCA", "pre-steady-state target cleavage rate": "0.0505 ± 0.014"}
{"tested_on": "EfPiwi piRISC loaded with piRNA #1 (26 nt)", "assay": "pre-steady-state target cleavage rate (min^-1); auxiliary factor: 500 nM Ephydatia muelleri Gtsf1; guide: piRNA #1 5'p-UGAGGUAGUAGGUUGUAUAGUAUCCA; MIWI and MILI are mouse PIWI proteins and EfPiwi is from a freshwater sponge; tags in brackets are library labels; higher = faster piRNA-guided slicing of the target", "conditions": "not given", "outline": "as §1"}
{"sequence": "GGAGUGCAAACUAUACAACCUACUACCUCA", "pre-steady-state target cleavage rate": "0.00676 ± 0.0044"}
{"sequence": "GGAGACCAUACUAUACAACCUAGCUACCUCA", "pre-steady-state target cleavage rate": "0.00373 ± 0.0029"}
{"sequence": "GGAGAGGAUAGUAUACAACCUUCUACCUCA", "pre-steady-state target cleavage rate": "0.00304 ± 0.0024"}
{"sequence": "GGAGAGGAUACUAUACCACCUACUACCUCA", "pre-steady-state target cleavage rate": "0.00648 ± 0.003"}
{"sequence": "GGAGUGCGAUACUAUACAACCUACUACCUCA", "pre-steady-state target cleavage rate": "0.136 ± 0.044"}
{"sequence": "GGAGACGAUACUAUACAAGCAACUACCUCA", "pre-steady-state target cleavage rate": "0.0046 ± 0.003"}
{"sequence": "GGAGACGAUACUAUACAAGGUACUACCUCA", "pre-steady-state target cleavage rate": "0.00393 ± 0.0023"}
{"sequence": "GGAGAGGAUACUAUACAACCUAGCUACCUCA", "pre-steady-state target cleavage rate": "0.0038 ± 0.0017"}
{"sequence": "GGAGUGGAUACUAUACAAGCUUCUACCUCA", "pre-steady-state target cleavage rate": "0.00507 ± 0.0021"}
{"sequence": "GGAGACCAUACUAUACAACCUACUACGUGA", "pre-steady-state target cleavage rate": "0.0051 ± 0.0028"}
{"sequence": "GGAGUGGAUACUAAACAACCUACAACCUCA", "pre-steady-state target cleavage rate": "0.00162 ± 0.0015"}
{"sequence": "GGAGUGGAUACUAUACAACCUACUGCCUCA", "pre-steady-state target cleavage rate": "0.00835 ± 0.0028"}
{"sequence": "GGAGACCAUUCUAUACAACCUACUACGUCA", "pre-steady-state target cleavage rate": "0.0027 ± 0.0025"}
{"sequence": "GGAGACGUUACUAUACUACCUACUACCUCA", "pre-steady-state target cleavage rate": "0.00494 ± 0.0024"}
{"sequence": "GGAGAGGAUACCAUACAACCUACUACCUCA", "pre-steady-state target cleavage rate": "0.0957 ± 0.032"}
{"sequence": "GGAGAGGAUACUAUUCAACCUACAACCUCA", "pre-steady-state target cleavage rate": "0.00238 ± 0.0017"}
{"sequence": "GGAGAGCUUACUAUACAACCUACUACCUCA", "pre-steady-state target cleavage rate": "0.0193 ± 0.0089"}
{"sequence": "GGAGACGAUACUAUACAACCUUCUACCACA", "pre-steady-state target cleavage rate": "0.00454 ± 0.0022"}
{"sequence": "GGAGACCUAUGUAUACAACCUACUACCUCG [g2:g19:cont:t1G]", "pre-steady-state target cleavage rate": "0.00909 ± 0.0048"}
{"sequence": "GGAGACGAUACUAAUACAACCUACUACCUCA", "pre-steady-state target cleavage rate": "0.0773 ± 0.031"}
{"sequence": "GGAGAGGUUACUAAACAACCUACUACCUCA", "pre-steady-state target cleavage rate": "0.00353 ± 0.0034"}
{"sequence": "GGAGAGGAUACUAUUCAACCUUCUACCUCA", "pre-steady-state target cleavage rate": "0.0031 ± 0.0028"}
{"sequence": "GGAGUGGAUUCUAUACAACCUACUACCUGA", "pre-steady-state target cleavage rate": "0.00261 ± 0.002"}
{"sequence": "GGAGAGGUUACUAUACAACCUACUACCACA", "pre-steady-state target cleavage rate": "0.00331 ± 0.0014"}
{"sequence": "GGAGACCUAUCUAUACAACCUACUACCUCU [g2:g20:cont:t1U]", "pre-steady-state target cleavage rate": "0.993 ± 0.45"}
{"sequence": "GGAGACGUUACUAUACAACCUAGUACCUCA", "pre-steady-state target cleavage rate": "0.00427 ± 0.0015"}
{"sequence": "GGAGUGGAAACAAUACAACCUACUACCUCA", "pre-steady-state target cleavage rate": "0.00713 ± 0.0044"}
{"sequence": "GGAGAGGAUACUAUACAACCCUACUACCUCA", "pre-steady-state target cleavage rate": "0.00598 ± 0.0032"}
{"sequence": "GGAGACCUAACUAUACUACCUACUACCUCA", "pre-steady-state target cleavage rate": "0.00314 ± 0.0024"}
{"sequence": "GGAGUGGAUACUAUACUACCUACUACCUCA", "pre-steady-state target cleavage rate": "0.00816 ± 0.0037"}
{"sequence": "GGAGACGAUACUAUAGAAGCUACUACCUCA", "pre-steady-state target cleavage rate": "0.00294 ± 0.0013"}
{"sequence": "GGAGUGGAUACUAAACAACCUACUACGUCA", "pre-steady-state target cleavage rate": "0.00252 ± 0.0015"}
{"sequence": "GGAGACCUAUCUAUGCAACCUACUACCUCA", "pre-steady-state target cleavage rate": "0.00656 ± 0.0037"}
{"sequence": "GGAGACGAUACUAUACAACCGACUACCUCA", "pre-steady-state target cleavage rate": "0.00284 ± 0.002"}
{"sequence": "GGAGACCAUUCUAUACAACCUACUACCUGA", "pre-steady-state target cleavage rate": "0.00652 ± 0.0034"}
{"sequence": "GGAGUGGAUACUAUACAACCAUACUACCUCA", "pre-steady-state target cleavage rate": "0.00742 ± 0.0033"}
{"sequence": "GGAGUGGAUACUAUACAACGUUCUACCUCA", "pre-steady-state target cleavage rate": "0.00461 ± 0.0022"}
{"sequence": "GGAGACCUAUCCUAUACAACCUACUACCUCA", "pre-steady-state target cleavage rate": "0.0903 ± 0.032"}
{"sequence": "GGAGAGGAUCACUAUACAACCUACUACCUCA", "pre-steady-state target cleavage rate": "0.00867 ± 0.0051"}
{"sequence": "GGAGAGGAUACUAUACAACCUACUACCCA", "pre-steady-state target cleavage rate": "0.0052 ± 0.0025"}
